From PubChem
Six1-Eya2 inh – blocks human Six1 binding to Eya2; Q15475+O00167; AlphaScreen GST-Six1/His-Eya2 binding, biochemical; hits give low values; activity change, % (no concentration beside the values); hit rate 0.56% among 360,000; in the data active = activity change below about -65%; inconclusive = mostly about -30% to -63%; note: % is set by controls: 0 for no effect and ±100 for the full control effect
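Homogeneous AlphaScreen proximity assay pairing GST-Six1 with His-tagged Eya2 (added as 5X mix: 250 nM and 500 nM) in 50 mM Tris pH 8.0, 300 mM NaCl, 1 mM TCEP. Glutathione donor and nickel acceptor beads; 1 h, 37 °C, dark.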
CtBP-E1A inh – blocks the CtBP interaction with E1A. AlphaScreen GST-E1A/His-CtBP binding, 1536-well; hits give low values. activity change, % (test concentration not listed). hit rate 0.49% among 340,000. AID 651724; in the data active = activity change below about -65%; inconclusive = mostly about -30% to -63%; note: % is set by controls: 0 for no effect and ±100 for the full control effect
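GST-E1A and His-tagged CtBP (125 nM each as 5X stock) were preincubated with pin-transferred compound for 2 h at 37 °C in the dark, then glutathione donor and nickel acceptor beads were added for 1 h before AlphaScreen reading.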
BAZ2B block – blocks human BAZ2B; Potency, µM (doses to about 114 µM), inactives show top-dose activity change, negative = inhibition, actives largely listed as inhibitors; AID 504333; Q9UIF8; hit rate 4.4% among 360,000; AlphaScreen BAZ2B-H3K14Ac peptide displacement; note: potency is the fitted concentration of half-maximal effect; % is set by controls: 0 for no effect and ±100 for the full control effect; nearly all actives have a fitted effect of over 60% in size
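Multi-concentration screen (max 110 uM) measuring displacement of acetylated histone H3 peptide from BAZ2B by AlphaScreen, using 50 nM protein, 50 nM peptide and 10 ug/mL streptavidin donor plus Ni-chelate acceptor beads.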
HP1b binding inh – HP1-beta chromodomain-methylated histone interaction inhibition; AID 540317; hit rate 0.56% among 390,000; AlphaScreen HP1-beta / biotin-H3K9me3 peptide binding; P83916; Potency, µM (series often up to 114 µM), for the others: top-dose activity change, negative = inhibition, usual class: inhibitors; note: potency is the fitted concentration of half-maximal effect; nearly all actives have a fitted effect of over 70% in size
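Compound inhibition of the preformed complex between 50 nM HP1-beta and 50 nM biotinylated H3K9me3 peptide was read by AlphaScreen. Buffer was PBS pH 7.4 with 0.01% Tween-20. Incubations ran 30 min at room temperature, with 10 ug/mL donor/acceptor beads.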
G9a block – G9a (human) methyltransferase inhibition. Potency, µM (titrated, usually from 102 µM), inactives show at the top dose activity, negative = inhibition, actives largely listed as inhibitors. AID 504332. hit rate 8.8% among 350,000. Q96KQ7. G9a H3K9 monomethylation, AlphaScreen, 2 h; note: potency is the fitted concentration of half-maximal effect; % is set by controls: 0 for no effect and ±100 for the full control effect; nearly all actives have a fitted effect of over 75% in size
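Methyltransferase reactions run at room temperature for 2 h (20 nM enzyme, 500 nM biotin-H3K9 peptide, 20 uM SAM) after a 15 min compound preincubation; product detected by AlphaScreen beads and anti-H3K9me1 antibody.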
JMJD2A Tudor inh – inhibitors of human JMJD2A Tudor domain. AID 504339. AlphaScreen JMJD2A-Tudor / H3K4me3 peptide binding. O75164. hit rate 4.4% among 390,000. Potency, µM (titrated, usually from 114 µM), for inactives: at the highest dose activity change, negative = inhibition, most hits filed as inhibitors; note: potency is the fitted concentration of half-maximal effect; % is set by controls: 0 for no effect and ±100 for the full control effect; nearly all actives have a fitted effect of over 50% in size
* marks the source's active call; other numbers are inactive results; [ ] = dose if it differs, or a comment. Most compounds without a hit are left out; they make up all but 10% or so of the library. Unless noted, calls come from the whole dose curve; as a rule, active = well fitted inhibition curve with a large enough effect; inconclusive = small, poorly fitted or top-dose-only effect; inactive = no such curve, though single readings can be large or run the other way.

COCCCNC(=O)C1CCN(c2nc3ccc(C)cc3[nH]2)CC1 was read as BAZ2B block -1%, HP1b binding inh 25%[57 µM], G9a block 2%[59 µM] and JMJD2A Tudor inh -2%.
Screening Cc1cccc(C(=O)NCc2nnc(SCC(=O)NC3=NCCS3)n2C)c1 returned Six1-Eya2 inh 9, CtBP-E1A inh 16, BAZ2B block 5%, HP1b binding inh 16%, G9a block -45% and JMJD2A Tudor inh 40µM*.
CCN(CC)Cc1oc(CO)cc(=O)c1O was read as Six1-Eya2 inh -4, CtBP-E1A inh 0, BAZ2B block 32µM*, HP1b binding inh inconclusive, G9a block 13µM* and JMJD2A Tudor inh inconclusive.
For Cc1ccc(N2CC(NC(=O)CCc3ccccc3)CC2=O)cc1 (stereo not drawn) the results were BAZ2B block 0%, HP1b binding inh 22%, G9a block 5%[59 µM] and JMJD2A Tudor inh -2%.
`Cc1cc(SCC(=O)N/N=C/c2ccc(O)c(O)c2O)c(C)cc1Br` gave Six1-Eya2 inh inconclusive, CtBP-E1A inh inconclusive, BAZ2B block -26%, HP1b binding inh inconclusive, G9a block inconclusive and JMJD2A Tudor inh 50µM*.
For Clc1cccc(CN2CCSCC2)c1Cl the results were Six1-Eya2 inh 10, CtBP-E1A inh 5, BAZ2B block inconclusive, HP1b binding inh inconclusive, G9a block 3.5µM* and JMJD2A Tudor inh 3.5µM*.
COc1ccc(/C=N/NC(=O)Cn2nc([N+](=O)[O-])cc2C)c(OC)c1OC was read as Six1-Eya2 inh 0, BAZ2B block -11%, HP1b binding inh 20%, G9a block 0% and JMJD2A Tudor inh -9%.
Screening NNC(=O)c1[nH]c2ccc([N+](=O)[O-])cc2c1-c1ccccc1 returned Six1-Eya2 inh -8, BAZ2B block -15%, HP1b binding inh 22%, G9a block inconclusive and JMJD2A Tudor inh -29%.
Screening COc1ccc(NC(=O)CN(C)CC(=O)Nc2ccc3c(c2)CCC3)cc1 returned Six1-Eya2 inh -9, CtBP-E1A inh -4, BAZ2B block -22%, HP1b binding inh 16%, G9a block -19% and JMJD2A Tudor inh -17%.
`O=c1c2cc(N3CCOCC3)ccc2[nH]c(=S)n1CCCN1CCCCCC1` gave Six1-Eya2 inh 0, CtBP-E1A inh -9, BAZ2B block -5%, HP1b binding inh 20%, G9a block -12%[12.7 µM] and JMJD2A Tudor inh -1%.
For COc1ccc(-c2ccc(-c3noc(-c4ccco4)n3)c(OC)n2)cc1 the results were Six1-Eya2 inh 5, CtBP-E1A inh 2, BAZ2B block 4%, HP1b binding inh 39%, G9a block 0%[59 µM] and JMJD2A Tudor inh 3%.
For COc1cccc(NC(=O)CN(C)C(=O)c2ccccc2OCc2c(C)noc2C)c1 the results were Six1-Eya2 inh 4, CtBP-E1A inh -5, BAZ2B block 10%, HP1b binding inh 9%, G9a block 7.9µM* and JMJD2A Tudor inh -8%.
`COc1ccc(CNCCc2ccc(Cl)cc2)cc1OCc1ccccc1` gave Six1-Eya2 inh -16, CtBP-E1A inh 26, BAZ2B block 56µM*, HP1b binding inh inconclusive, G9a block 10µM* and JMJD2A Tudor inh 40µM*.
For Cc1ccc(-c2nn(CC(=O)NC3CCCC3)c3c2cnc2ccc(F)cc23)cc1C the results were BAZ2B block -11%, HP1b binding inh 17%, G9a block 6%[59 µM] and JMJD2A Tudor inh -8%.
Screening O=C(CCN1C(=O)/C(=C\c2cccc(Br)c2)SC1=S)NCCCN1CCOCC1 returned Six1-Eya2 inh 0, CtBP-E1A inh -18, BAZ2B block inconclusive, HP1b binding inh -25%, G9a block 45µM* and JMJD2A Tudor inh inconclusive.
